Shown are actives, neighbours in structure and some others; about 10% of the full set was active somewhere.
LMNA splice mod: modulators of lamin A splicing. HeLa LMNA splicing GFP/RFP minigene ratio, 48 h. Potency, µM (titrated, usually from 46.1 µM), hits mostly inhibitors. 200,000 compounds, 0.01% hits. AID 1487; active = well fitted inhibition curve with a large enough effect in the signal ratio, with a control signal flat, not every such curve was filed as active; inconclusive = small, poorly fitted or top-dose-only effect, or effect the other way, or a change in a side signal; the % refers to the signal ratio
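Read-out is the ratio of GFP to DsRed2 object intensity, acquired by 488 nm laser-scanning cytometry on HeLa lamin A-EGFP minigene reporter cells. Compound incubation 48 hrs at 37 °C in Opti-MEM with 2% FBS; DMSO 0.5% final.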
HPGD block: inhibitors of human 15-hydroxyprostaglandin dehydrogenase (HPGD). purified HPGD, NADH fluorescence kinetic, PGE2 substrate. 150,000 compounds, 4.3% hits. P15428. Potency, µM, hits mostly inhibitors
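20 nM HPGD preincubated 15 min at room temperature with compound in 50 mM Tris-HCl pH 8, 0.01% Tween 20. Started with 1 mM NAD+ and 30 uM prostaglandin E2; NADH fluorescence (360/450 nm) read 5 times over 30-s intervals, last minus first.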
PNC inhibitor: blocks assembly of the perinucleolar compartment; PC3M PTB-GFP, PNC prevalence imaging, 16 h; hits give low values; activity change (PNC), negative = inhibition, % at 10 µM; 140,000 compounds, 3.1% hits;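 active = readout at or below -70, meaning at least 70% loss of cells showing the perinucleolar compartment, a nuclear body marking cancer cells; inconclusive = readout between -30 and a set limit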
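Compounds are pinned in duplicate onto adhered PC3M cells stably expressing GFP-tagged PTB and incubated 16 h at 37 C. Cells are then fixed, nuclei stained with Hoechst, and PNC-positive cells counted.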
ALDH1A1 block: blocks purified human ALDH1A1 activity; P00352; Purified ALDH1A1, NADH fluorescence, propionaldehyde substrate; Potency, µM (highest dose often 75.3 µM), most hits filed as inhibitors; 220,000 compounds, 7.3% hits; AID 1030
12-hLO inh: blocks human 12-lipoxygenase activity. purified 12-hLO, xylenol orange hydroperoxide absorbance. 150,000 compounds, 0.12% hits. AID 1452. Potency, µM (top dose mostly 57.1 µM), most hits filed as inhibitors. P18054; active = well fitted inhibition curve with a large enough effect; inconclusive = small, poorly fitted or top-dose-only effect; note: nearly all actives have a fitted effect of over 55% in size
Target sequence (P18054 whole entry, looked up): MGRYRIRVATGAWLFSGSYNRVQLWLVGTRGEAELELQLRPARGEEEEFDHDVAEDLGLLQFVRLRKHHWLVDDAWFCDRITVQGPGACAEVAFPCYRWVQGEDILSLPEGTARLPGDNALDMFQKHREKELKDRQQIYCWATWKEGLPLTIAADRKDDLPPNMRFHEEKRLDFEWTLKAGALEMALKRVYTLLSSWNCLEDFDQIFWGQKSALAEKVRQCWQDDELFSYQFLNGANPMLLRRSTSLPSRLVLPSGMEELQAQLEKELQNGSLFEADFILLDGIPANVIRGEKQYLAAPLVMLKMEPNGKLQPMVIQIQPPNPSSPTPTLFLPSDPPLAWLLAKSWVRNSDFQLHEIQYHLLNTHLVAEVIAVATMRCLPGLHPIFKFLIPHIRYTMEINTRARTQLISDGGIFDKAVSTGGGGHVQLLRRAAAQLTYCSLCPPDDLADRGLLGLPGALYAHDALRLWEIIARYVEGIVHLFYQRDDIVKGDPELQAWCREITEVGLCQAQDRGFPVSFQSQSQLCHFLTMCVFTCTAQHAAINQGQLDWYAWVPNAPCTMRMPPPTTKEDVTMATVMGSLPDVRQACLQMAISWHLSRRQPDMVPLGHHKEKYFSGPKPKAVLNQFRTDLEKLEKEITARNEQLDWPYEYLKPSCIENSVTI
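Hydroperoxide formation by human 12-lipoxygenase from 40 uM arachidonic acid was followed colorimetrically via ferric-xylenol orange complex, using the 573/405 nm absorbance ratio. Enzyme concentration was 150 nM, with 30 min reaction at room temperature.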
Hits are given with their value; – = inactive; ? = inconclusive; · = no result given; [ ] = remark or other dose. Unless noted, calls come from the whole dose curve; as a rule, active = well fitted inhibition curve with a large enough effect (not every such curve was filed as active); inconclusive = small, poorly fitted or top-dose-only effect, or another doubt; inactive = no such curve, though single readings can be large or run the other way.

SMILES	LMNA splice mod	HPGD block	PNC inhibitor	ALDH1A1 block	12-hLO inh
Oc1ccc(Cl)cc1-c1cc(-c2ccccc2Cl)[nH]n1	–	7.9µM	–	–	–
COc1cc([N+](=O)[O-])ccc1NC(=O)CCCOc1cc(C)ccc1C	–	–	–	28µM	–
Fc1ccc(NCc2nnc(SCc3nnc(-c4ccccc4)o3)n2Cc2ccccc2)cc1	?	28.2µM	–	–	–
CCCc1cc(=O)[nH]c(SCc2ccccc2Cl)n1	–	14µM	–	–	–
COc1cc(C)ccc1OCCOc1c(C)cc(Cl)cc1Cl	–	–	–	–	–
CSc1ccccc1C(=O)NCC1CCCO1 (stereo not drawn)	–	16µM	–	–	–
Cc1ccc(C2CC2C(=O)NNC(=S)Nc2cccc(C)c2)cc1 (stereo not drawn)	?	–	?	18µM	?
C[C@@H](N=C(N)N)C(=O)O	·	–	·	–[13.5 µM]	–[11.4 µM]
Cc1c(C(=O)Nc2ccccc2)cn2c(nc3ccccc32)c1C#N	–	–	-80	?	–
Cc1cc(C=O)c(C)n1-c1ccc(N2CCCC2)c([N+](=O)[O-])c1	?	14µM	–	0.45µM	–
Cc1ccccc1C1C(C#N)=C2N=C(N)c3c(sc4c3CCCCC4)N2C2=C1C(=O)CC(C)(C)C2 (stereo not drawn)	–	–	–	7.1µM	–
Cn1cccc1C(=O)N1CCC2(CC1)CCN(c1ccccc1)CC2	·	–	·	–	–
Cc1ccc(N2CC(NC(=O)c3ccco3)CC2=O)cc1 (stereo not drawn)	–	·	·	·	·
CN(C)c1cccc(C(=O)Nc2ccc(-c3nc4ccccc4s3)cc2)c1	–	·	·	·	·
COc1ccc(OC)c(NC(=O)CSCC(=O)O)c1	–	–	–	20µM	–
C[n+]1c2n(c3ccccc31)N=C(c1ccc(Br)cc1)CS2	–	–	–	18µM	–
CCC(C)NC(=O)CSc1nnc(-c2ccc(C)cc2)c(-c2ccc(C)cc2)n1 (stereo not drawn)	–	·	·	·	·
Cc1cccc(/C(N)=N/OC(=O)C23CC4CC(CC(C4)C2)C3)c1	?	–	-114	–	–
CC(=O)c1sc(NC(=O)C2COc3ccccc3O2)nc1C (stereo not drawn)	–	–	?	–	–
COC(=O)c1cccc(NC(=O)CN2CCN(Cc3ccccc3)CC2)c1	–	–	–	25µM	–
CC1(C)O[C@H]2[C@@H](c3[nH]nc4c(=O)[nH]c(=O)[nH]c34)OC[C@H]2O1	·	–	·	–[13.5 µM]	–[11.4 µM]
Cc1ccc(S(=O)(=O)/C(=C/Cl)NC(=O)c2ccccc2)cc1	?	–	–	7.9µM	–
COc1ccccc1OCc1ccc(C(=O)N2CCOCC2)o1	–	–	–	25µM	–
O=C(OCc1nc2ccccc2s1)c1ccc(Br)s1	–	16µM	?	–	–
CCOC(=O)Cn1c(=O)n(CC2CCCO2)c2nc(-c3ccc(OCC)cc3)nc(C(N)=O)c21 (stereo not drawn)	–	·	·	·	·
SMILES	LMNA splice mod	HPGD block	PNC inhibitor	ALDH1A1 block	12-hLO inh
COC(=O)c1c(NC(=O)c2ccco2)sc(C)c1C	–	–	-81	?	–
O=C(NCc1ccccc1Cl)c1ccc2c(c1)N(Cc1ccccc1)C(=O)c1ccccc1S2	–	·	·	·	·
COc1ccc(C2CC(c3cc(Br)ccc3F)n3nnnc3N2)cc1 (stereo not drawn)	–	–	–	?	–
O=C(CSc1nnc(CNc2ccccc2)o1)c1ccc2c(c1)OCCO2	–	–	–	14µM	–
COc1ccccc1CN1CCC2(CC1)CCN(C(=O)c1csnn1)CC2	·	–	·	–	–
Cc1ccc(-n2nc(C)c3c(C)cc(=O)n(CC(=O)NC(C)c4ccccc4)c32)cc1 (stereo not drawn)	–	·	·	·	·
Cc1ccc(C2CC(=O)N(Cc3ccccc3)c3c2c(C)nn3-c2nc(C)cc(C)n2)cc1 (stereo not drawn)	–	·	·	·	·
C[N+](C)(C)CCOP(=O)([O-])OP(=O)(O)OCC1OC(n2ccc(N)nc2=O)C(O)C1O (stereo not drawn)	·	–	·	–	–
CN1CCN(c2nc3c(c(=O)n(C)c(=O)n3C)n2C)CC1	·	–	·	–[13.5 µM]	–[11.4 µM]
COc1ccc(N2CCN(C(=O)c3cnn(-c4ccc(OC)cc4)c3C3CCN(C(=O)OC(C)(C)C)CC3)CC2)cc1	–	·	·	·	·
O[C@@H](c1cc([C@@]23C[C@H]4CC[C@@H]2C[C@H](C4)C3)nc2c(Cl)cc(Cl)cc12)C1CCCCN1 (stereo partly drawn)	·	–	·	–[13.5 µM]	·
C=CCn1c(SCC(=O)NCc2ccco2)nnc1-c1ccc2ccccc2n1	–	16µM	–	?	–
COc1ccc(CNC(=O)c2cccc(N(C)C)c2)cc1	–	–	-83	?	–
CC1=C(C(=O)c2ccccc2)C(c2ccc(OC(F)F)cc2)NC(=S)N1 (stereo not drawn)	?	·	·	1.1µM	·
N[C@@H](CCCCO)C(=O)O	·	–	·	–[13.5 µM]	–[11.4 µM]
CCC(=O)N1CCCc2cc(S(=O)(=O)N3CCC(C(=O)NC4CCC(C)CC4)CC3)ccc21 (stereo not drawn)	–	·	·	·	·
COc1ccc(S(=O)(=O)c2cn(C)c3cc(N4CCCC4)c(F)cc3c2=O)cc1	–	·	·	·	·
CCOC(=O)C1CCN(Cc2cccc(OC)c2)CC1	–	–	–	31.6µM	–
CCOC(=O)c1c(S(=O)(=O)N2CCC(C(=O)NCc3ccc(F)cc3)CC2)c(C)n(C)c1C	–	·	·	·	·
CC(Sc1nc(-c2ccccc2)cc(C(F)(F)F)n1)C(=O)Nc1sc2c(c1C#N)CCC2 (stereo not drawn)	–	–	–	–	–
Cc1ccc(NC(=O)CSc2nnc(C3COc4ccccc4O3)o2)c(Cl)c1 (stereo not drawn)	·	·	·	2.82µM	·
O=C(CSc1nnnn1C1CCCCC1)Nc1nc2c(s1)CCCC2	?	–	–	7.94µM	–
Cc1ccc(O)c(C(=O)CC(=O)c2cccc(F)c2)c1	–	22µM	?	–	–
O=c1c(O)cccc2cc(O)c(O)c(O)c12	–	5µM	·	8.9µM	–
CCN(CC)c1ccc(NC(=O)c2cc(S(=O)(=O)N3CCc4ccccc43)cn2C)c(C)c1	–	·	·	·	·
SMILES	LMNA splice mod	HPGD block	PNC inhibitor	ALDH1A1 block	12-hLO inh
Cc1ccc(C)c(NC(=O)CN2C(=O)C3(SCC(=O)N3c3ccc(C)c(C)c3)c3ccccc32)c1 (stereo not drawn)	–	·	·	·	·
Cc1c(NC(=O)c2cc(-c3cccs3)on2)c(=O)n(-c2ccccc2)n1C	?	–	?	32µM	–
CCC(=O)NC(=S)Nc1ccc(NC(=S)NC(=O)c2ccc(C)cc2)cc1	·	·	·	–	·
CN(C)c1ccc(C(CNC(=O)c2ccccc2Br)c2c[nH]c3ccccc23)cc1 (stereo not drawn)	–	–	–	7.9µM	–
CC(C)(C)C(=O)CC1(O)C(=O)N(Cc2ccccc2)c2ccccc21 (stereo not drawn)	–	–	–	7.1µM	–
Fc1ccc(CN2CCCCCCC2)cc1F	–	–	?	17.8µM	–
Nc1nc(NCc2ccco2)nc(N2CCCC2)c1[N+](=O)[O-]	?	·	·	4µM	·
CN(C)S(=O)(=O)c1cccc(NC(=S)N2CCc3ccccc32)c1	·	·	·	18µM	·
COc1ccc(C(=O)OC(C(=O)c2ccc(C)cc2)c2ccccc2)cc1 (stereo not drawn)	–	–	–	–	–
CSCC[C@@H]1NC(=O)C/C=C\[C@@H](C)COC(=O)[C@H](C)COC1=O	·	·	·	–[13.5 µM]	·
